tim23-1 inh = growth inhibitors of tim23-1 mutant yeast; S. cerevisiae tim23-1 growth, BacTiter-Glo luminescence, 24 h; inhibition, % at 20 µM; 330,000 compounds, 1.3% hits; AID 463212;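 active = growth inhibition of the mutant yeast at or above 50%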;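 also: temperature-sensitive mutant grown at 25 °C; plate controls were DMSO-treated mutant yeast for no effect and medium wells lacking yeast for full effect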
tim10-1 inh = tim10-1 yeast growth inhibition | inhibition, % at 20 µM | S. cerevisiae tim10-1 ts strain growth, BacTiter-Glo, 24 h | 330,000 compounds, 2.2% hits;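 active = inhibition of at least 40%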;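 also: mutant grown at 25 °C; 0% = DMSO wells with yeast and 100% = wells holding no yeast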
PfHsp90 set2 = reduces growth (ATP signal) of yeast expressing P. falciparum Hsp90; S. cerevisiae expressing PfHsp90, BacTiter-Glo ATP, 48 h; yeast lacking PDR1 and PDR3 efflux regulators; inhibition, % at 9.4 µM; 310,000 compounds, 0.32% hits;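 active = every replicate shows inhibition above about 80%, whatever the replicate mean, limit read from the data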;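 also: 0% = DMSO neutral controls and 100% = 20 µM radicicol positive controls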
Mot1-301 SUMO = blocks SUMOylation pathway, rescuing yeast Mot1-301 growth. S. cerevisiae Mot1-301 growth rescue, ATP luminescence, 38.5C; percent above DMSO median, 100 means doubled. growth rescue, % at 18.8 µM. 320,000 compounds, 1% hits. AID 2716;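 active = every valid replicate shows activation above 250% relative to neutral control wells; inactive = the rest, any valid replicate at or below 250%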;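 also: OY570 slx delta 5 strain wells were the positive control but not used for scaling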
TIM10 inh = inhibits growth of TIM10 yeast strain. inhibition, % at 10 µM. AID 463195. 330,000 compounds, 1.4% hits. S. cerevisiae TIM10 strain growth, BacTiter-Glo luminescence, 24 h;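 active = inhibition of 40% or more at the single tested concentration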;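 also: wild-type TIM10 isogenic control strain grown at permissive 25 °C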
tim10-1 conf = confirmation of tim10-1 mutant yeast growth inhibitors. inhibition, % at 20 µM. shares compounds with tim10-1 inh. S. cerevisiae tim10-1 ts strain growth, BacTiter-Glo, 24 h. 7,400 compounds, 56% hits;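 active = inhibition of yeast growth at or above a set limit in either of two repeat tests at 20 µM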;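 also: tim10-1 mutant grown at permissive 25 °C to find synthetic lethal compounds; 0% = DMSO yeast wells and 100% = medium wells without yeast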
An asterisk follows results filed as active. The list is not random: actives were taken first. Their share in the collection is about 4.4%.

What do the screens show for `O=C(NCCCN1CCOCC1)c1ccc(/C=C2\Oc3ccccc3N(Cc3ccccc3F)C2=O)cc1`?
tim23-1 inh: 42.0; tim10-1 inh: 46.5*; PfHsp90 set2: 22.6; Mot1-301 SUMO: -28.4; TIM10 inh: 9.0; tim10-1 conf: 11.9

What do the screens show for `CCOc1cccc(/C=N/Nc2ccc(S(=O)(=O)N(CC)CC)cn2)c1O`?
tim23-1 inh: 20.5; tim10-1 inh: 40.9*; PfHsp90 set2: -11.3; Mot1-301 SUMO: -11.0; TIM10 inh: 27.6; tim10-1 conf: 26.6

What do the screens show for `O=[N+]([O-])c1ccccc1-c1cc(-c2ccccc2O)n[nH]1`?
tim23-1 inh: 41.2; tim10-1 inh: -2.0; PfHsp90 set2: 2.0; Mot1-301 SUMO: -10.8; TIM10 inh: 13.4

What do the screens show for `CCC(C)c1ccc(NC(=S)Nc2ccc(OC)cc2C)cc1` (centres undefined)?
tim23-1 inh: 45.2; tim10-1 inh: 45.5*; PfHsp90 set2: 22.3; Mot1-301 SUMO: 11.3; TIM10 inh: 31.6; tim10-1 conf: 36.0*

Results for COc1ccc(C(=O)NCCc2nc3cc([N+](=O)[O-])ccc3n2C)cc1 ?
tim23-1 inh: 27.8; tim10-1 inh: 54.6*; PfHsp90 set2: -14.1; Mot1-301 SUMO: 1.1; TIM10 inh: 33.9; tim10-1 conf: 38.0*

How did CC(C)COC(=O)n1c(=O)oc2cc(S(=O)(=O)N3CCCCC3)ccc21 do in these assays?
tim23-1 inh: 41.8; tim10-1 inh: 41.0*; Mot1-301 SUMO: -2.3; TIM10 inh: 36.9; tim10-1 conf: 38.3*

What do the screens show for `Cc1c(C)n(Cc2ccccc2)c2ccc(C(=O)OCCN(C)C)cc12`?
tim23-1 inh: 25.8; tim10-1 inh: 41.4*; PfHsp90 set2: 0.6; Mot1-301 SUMO: -10.8; TIM10 inh: 36.3; tim10-1 conf: 42.9*

Results for Cc1cc(C(F)(F)F)n2nc(-c3cnn(C)c3C(F)(F)F)c(Br)c2n1 ?
tim23-1 inh: 43.2; tim10-1 inh: 40.8*; PfHsp90 set2: 11.2; Mot1-301 SUMO: -6.0; TIM10 inh: 23.3; tim10-1 conf: 30.1

What do the screens show for `O=C(OCC#CCSc1nnc(-c2cccc3ccccc23)o1)c1ccc2ccccc2c1`?
tim23-1 inh: 8.7; tim10-1 inh: 6.8; PfHsp90 set2: -2.2; Mot1-301 SUMO: 44.7; TIM10 inh: 2.5

What do the screens show for `Cn1ncc(Cl)c1C(=O)Nc1cccc(Cl)c1`?
tim23-1 inh: 29.3; tim10-1 inh: 47.3*; Mot1-301 SUMO: 18.8; TIM10 inh: 18.6; tim10-1 conf: 27.4

Results for Cn1c2c(sc1=O)CCC2 ?
PfHsp90 set2: -11.0

Results for COc1ccc([N+](=O)[O-])cc1N(CC(=O)N1CCOCC1)S(C)(=O)=O ?
tim23-1 inh: 5.1; tim10-1 inh: 6.3; PfHsp90 set2: 20.0; Mot1-301 SUMO: -5.1; TIM10 inh: 0.1

How did COc1ccc(C(=O)Nc2cccc(NC(=O)c3cccs3)c2)cc1 do in these assays?
tim23-1 inh: 0.3; tim10-1 inh: -6.8; PfHsp90 set2: -13.7; Mot1-301 SUMO: 15.3; TIM10 inh: -10.4

Results for COc1ccc(CN(C(=O)CN2C(=O)COc3ccccc32)C2CCCC2)c(OC)c1 ?
tim23-1 inh: 39.8; tim10-1 inh: 40.1*; PfHsp90 set2: -16.7; Mot1-301 SUMO: 6.6; TIM10 inh: 22.9; tim10-1 conf: 15.4

Results for COC(=O)C1=C(C)NC(=S)NC1c1ccc(-c2ccccc2C(=O)OC)o1 (centres undefined) ?
tim23-1 inh: 16.4; tim10-1 inh: 23.5; PfHsp90 set2: 12.2; Mot1-301 SUMO: -1.7; TIM10 inh: 5.8

Results for N#C/C(=C\c1cccs1)C(=O)Nc1ccccn1 ?
tim23-1 inh: 2.8; tim10-1 inh: -20.6; PfHsp90 set2: 1.5; Mot1-301 SUMO: -5.1; TIM10 inh: -15.3

What do the screens show for `Cc1cccn2c(=S)[nH]nc12`?
PfHsp90 set2: -19.3

What do the screens show for `Cc1ccc(SCCNC(=S)Nc2cc(C)cc(C)c2)cc1`?
tim23-1 inh: 7.0; tim10-1 inh: -2.2; PfHsp90 set2: -12.2; Mot1-301 SUMO: 24.8; TIM10 inh: 15.3

Results for CCOC(=O)C1(S(=O)(=O)c2ccc(Cl)cc2)CCN(Cc2ccc(C)cc2)CC1 ?
tim23-1 inh: 44.8; tim10-1 inh: 50.1*; PfHsp90 set2: -5.7; Mot1-301 SUMO: 25.9; TIM10 inh: 28.2; tim10-1 conf: 28.2
